High-throughput results as filed in PubChem BioAssay.
Nrf2 ARE act: qHTS of Nrf2 Activators; AID 624171, 2012; Potency, µM (doses to about 46.1 µM), inactives show at the highest dose activation, most hits filed as activators; AREc32 ARE-luciferase reporter (MCF7-derived line), luminescence, 24 h; 410,000 tested, 0.31% active; also: % of control where 0% means no effect; nearly all actives have a fitted effect of over 65% in size
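Cells of the AREc32 ARE-luciferase line are plated in OPTI-MEM containing 5% FBS and left overnight at 37 deg C. Compounds are pinned in, incubation continues 24 hr, and firefly luciferase signal is then measured.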
Nrf2 inh: Nrf2 qHTS screen for inhibitors | A549 ARE-Fluc reporter, luciferase luminescence, 18-24 h | Potency, µM (series often up to 46 µM), inactives show at the highest dose activity change, negative = inhibition, hits mostly inhibitors | 360,000 tested, 2.1% active | AID 504444, 2011; also: % is scaled to controls: 0 for no effect and ±100 for the full control effect; nearly all actives have a fitted effect of over 60% in size
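Quantitative HTS in A549 cells stably bearing an antioxidant response element-firefly luciferase construct. Inhibition of Nrf2-driven transcription was scored by luminescence after 18-24 h of compound exposure at 37 °C.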
ELG1 DNA repair: qHTS screen for small molecules that inhibit ELG1-dependent DNA repair in human embryonic kidney (HEK293T) cells expressing luciferase-tagged ELG1; Potency, µM (top dose mostly 46.1 µM), for inactives: at the top dose activity change, negative = inhibition, actives largely listed as inhibitors; HEK293T ELG1-luciferase reporter, luminescence, 16 h; DNA damage induced by 5-fluorouridine; AID 504467, 2011; 330,000 tested, 2.3% active; also: % is scaled to controls: 0 for no effect and ±100 for the full control effect; nearly all actives have a fitted effect of over 55% in size
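Step one: seed 2,000 cells per well. Step two: pin-transfer compound or DMSO alongside 5-fluorouridine. Step three: incubate 16 hr, 37 °C, 5% CO2. Step four: add ONE-Glo, wait 30 min, read luminescence.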
mIDH1 inhibitor: qHTS for Inhibitors of mutant isocitrate dehydrogenase 1 (IDH1): qHTS. IDH1-R132H enzyme, NADPH consumption, diaphorase/resazurin fluorescence. Isocitrate dehydrogenase [NADP] cytoplasmic (Homo sapiens), O75874. AID 602179, 2012. 390,000 tested, 0.093% active. Potency, µM (top dose mostly 76.6 µM), without a hit: top-dose activity change, negative = inhibition, most hits filed as inhibitors; also: % is scaled to controls: 0 for no effect and ±100 for the full control effect; nearly all actives have a fitted effect of over 65% in size
Target sequence (O75874 whole entry R132H, stated change not applied): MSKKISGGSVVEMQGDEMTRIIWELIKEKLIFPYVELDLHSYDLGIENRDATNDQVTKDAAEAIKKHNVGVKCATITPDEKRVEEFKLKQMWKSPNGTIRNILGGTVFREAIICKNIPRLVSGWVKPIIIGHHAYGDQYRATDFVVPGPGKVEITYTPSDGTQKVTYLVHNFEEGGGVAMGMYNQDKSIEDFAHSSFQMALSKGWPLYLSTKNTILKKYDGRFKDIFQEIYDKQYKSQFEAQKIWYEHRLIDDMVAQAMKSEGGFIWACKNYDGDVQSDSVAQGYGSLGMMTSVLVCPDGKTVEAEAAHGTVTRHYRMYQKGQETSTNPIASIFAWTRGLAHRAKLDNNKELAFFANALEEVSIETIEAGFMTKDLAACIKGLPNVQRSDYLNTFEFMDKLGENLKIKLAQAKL
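IDH1-R132H (0.5 ug/mL) preincubated 30 min with compound, then NADPH (0.016 mM) and alpha-KG (2 mM) added; 80 min at RT, pH 7.5. Remaining NADPH coupled via diaphorase/resazurin to fluorescence (540/590 nm); concentration-response curves normalized to no-enzyme control.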
A549 viability: Nrf2 qHTS screen for inhibitors: counterscreen for cytotoxicity | A549 ARE-Fluc cells, CellTiter-Fluor viability, 18-24 h | Potency, µM (top dose mostly 46 µM), inactives show top-dose activity change, negative = cytotoxicity, usual class: inhibitors | 390,000 tested, 0.16% active; also: % is scaled to controls: 0 for no effect and ±100 for the full control effect
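A549 ARE_Fluc cells in 5% FBS OPTI-MEM were exposed to compounds in concentration-response for 18-24 h at 37 deg C. Viability was read by CellTiter-Fluor fluorescence (Ex 405/Em 525) after 30 min, before the luciferase read.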
The depositor's hits bear a star; [ ] = remark or other dose. Compounds with a hit are over-represented: about 3.8% of the library has one in this group of screens. Calls follow the shape of the dose curve; as a rule, active = well fitted curve in the direction sought with a large enough effect; inconclusive = small, poorly fitted or top-dose-only effect, or another doubt; inactive = no such curve, though single readings can be large; an effect the other way counts as inactive or inconclusive. Potency is read from the fitted curve at half-maximal effect.

Results for O=C(CSc1ccncc1)Nc1ccc2ccccc2c1 ?
Nrf2 ARE act: 0.8%; Nrf2 inh: -5.2%; ELG1 DNA repair: 1.3%; mIDH1 inhibitor: 9.6%; A549 viability: -2.6%

Results for COC(=O)c1cc(N/C(N)=N/c2nc(C)cc(C)n2)cc(C(=O)OC)c1 ?
Nrf2 ARE act: 0.0%; mIDH1 inhibitor: 2.4%

Results for CC1=C(C(=O)OCc2ccccc2)C(c2cccc(Br)c2)NC(=O)N1 (stereo not drawn) ?
Nrf2 ARE act: -0.2%; Nrf2 inh: -18.5%; ELG1 DNA repair: -31.0%; mIDH1 inhibitor: 8.7%; A549 viability: -0.2%

Results for COc1ccccc1CC(=O)N1CCN(S(=O)(=O)c2cccs2)CC1 ?
Nrf2 ARE act: -0.2%; Nrf2 inh: 6.9%; ELG1 DNA repair: -7.4%; mIDH1 inhibitor: 3.6%; A549 viability: 3.5%

How did Cc1ccc(NS(=O)(=O)c2cc3c(cc2-c2ccsc2)NC(=O)CO3)cc1C do in these assays?
Nrf2 inh: 9.5%; A549 viability: 2.8%

What do the screens show for `COc1cc2oc(=O)cc(-c3ccc(-c4ccc(CO)cc4)cc3)c2c(OC)c1OC`?
Nrf2 ARE act: 0.5%; Nrf2 inh: inconclusive; ELG1 DNA repair: 5.8µM*; mIDH1 inhibitor: -10.3%; A549 viability: -8.8%

Results for Cc1nc2cc(F)ccc2n1C1CCN(C(=O)c2ccc(F)cc2F)CC1 ?
Nrf2 ARE act: -0.2%; Nrf2 inh: -1.0%; ELG1 DNA repair: 9.2µM*; mIDH1 inhibitor: -11.6%; A549 viability: 6.6%

How did CCOc1ccc(-n2c(C)cc(/C=C3/C(=N)N4C(=NC3=O)SN=C4S(C)(=O)=O)c2C)cc1 do in these assays?
Nrf2 ARE act: -0.5%; Nrf2 inh: 4.61µM*; ELG1 DNA repair: -2.3%; mIDH1 inhibitor: -18.8%; A549 viability: inconclusive

What do the screens show for `CC(C)c1ccc(NC(=O)Cn2cc(S(=O)(=O)Cc3ccccc3Cl)c3ccccc32)cc1`?
Nrf2 ARE act: -0.4%; Nrf2 inh: inconclusive; mIDH1 inhibitor: -6.6%; A549 viability: -13.5%

Results for O=C(Nc1ccccc1N1CCOCC1)c1ccc(Cl)c(S(=O)(=O)NCc2ccco2)c1 ?
Nrf2 ARE act: -0.7%; Nrf2 inh: -15.0%; ELG1 DNA repair: 16.4µM*; mIDH1 inhibitor: 1.7%; A549 viability: 0.4%

How did CCC(=O)NC(c1ccco1)c1cc(Cl)c2c(c1O)NCCC2 (stereo not drawn) do in these assays?
Nrf2 inh: -6.3%; A549 viability: -3.1%

What do the screens show for `CCCC(C)NC(=O)CN(Cc1ccco1)S(=O)(=O)c1ccccc1` (stereo not drawn)?
Nrf2 ARE act: -0.7%; Nrf2 inh: -15.9%; ELG1 DNA repair: 17.4%; mIDH1 inhibitor: 0.0%; A549 viability: 3.9%

Results for CCN(CCCNC(=O)CCc1nc(-c2ccc(OC)cc2)no1)c1cccc(C)c1 ?
Nrf2 ARE act: 9.6%; ELG1 DNA repair: 18.4µM*; mIDH1 inhibitor: 9.4%; A549 viability: -8.3%

Results for C[C@H](NC(=O)c1nc[nH]c1C(=O)NCc1ccc(CNC(=O)OC(C)(C)C)cc1)c1ccccc1 ?
Nrf2 ARE act: -0.7%; Nrf2 inh: inconclusive; ELG1 DNA repair: 18.3µM*; mIDH1 inhibitor: -12.4%; A549 viability: -9.5%

What do the screens show for `Cc1cc(NC(=O)Nc2ccccc2Cl)no1`?
Nrf2 ARE act: 6.0%; Nrf2 inh: inconclusive; ELG1 DNA repair: inconclusive; mIDH1 inhibitor: 8.0%; A549 viability: 0.7%

What do the screens show for `C[C@H](CO)N1C[C@H](C)[C@@H](CN(C)S(=O)(=O)c2ccc(F)cc2)Oc2ccc(NS(=O)(=O)c3cccs3)cc2C1=O`?
Nrf2 ARE act: 0.9%; Nrf2 inh: 0.1%; ELG1 DNA repair: -15.4%; mIDH1 inhibitor: 7.1%; A549 viability: 1.7%

What do the screens show for `CCn1c(/C=C/c2ccccc2)nc2ccccc2c1=O`?
Nrf2 ARE act: 3.55µM*; Nrf2 inh: -12.6%; ELG1 DNA repair: -18.8%; mIDH1 inhibitor: 7.6%; A549 viability: 1.0%

How did Cc1ccc(NC(=O)CCS(=O)(=O)c2cccc3nsnc23)c(C)c1 do in these assays?
Nrf2 ARE act: -0.7%; Nrf2 inh: 4.3%[9.27 µM]; mIDH1 inhibitor: 6.0%; A549 viability: 5.0%

What do the screens show for `O=c1c2ccccc2ncn1CCCSc1ccc(Cl)cc1`?
Nrf2 ARE act: 0.3%; Nrf2 inh: 16.9%; ELG1 DNA repair: -2.0%; mIDH1 inhibitor: 6.2%; A549 viability: 11.1%

How did O=C(C[C@@H]1C/C=C\CCCC(=O)OC[C@@H]2CCCN2C1=O)N[C@@H](CO)Cc1ccccc1 do in these assays?
Nrf2 ARE act: -0.9%; Nrf2 inh: 9.8%; ELG1 DNA repair: 9.4%; mIDH1 inhibitor: -10.1%; A549 viability: -1.0%

What do the screens show for `COc1cccc(NC(=O)CS(=O)(=O)Cc2nc(-c3ccc(C)cc3)oc2C)c1`?
Nrf2 ARE act: 1.5%; Nrf2 inh: 25.9µM*; ELG1 DNA repair: inconclusive; mIDH1 inhibitor: -1.3%; A549 viability: -15.0%

How did CC(NC(=O)Cn1ncc(Cl)c(Cl)c1=O)C12CC3CC(CC(C3)C1)C2 (stereo not drawn) do in these assays?
Nrf2 ARE act: inconclusive; Nrf2 inh: 0.9%; ELG1 DNA repair: 18.4µM*; mIDH1 inhibitor: -5.2%; A549 viability: 0.3%

What do the screens show for `ClC(Cl)c1nnc(-c2ccccc2)c(-c2c[nH]c3ccccc23)n1`?
Nrf2 ARE act: 3.7%; Nrf2 inh: 10.3µM*; ELG1 DNA repair: -13.3%; mIDH1 inhibitor: 2.9%; A549 viability: inconclusive

Results for CC(C)CC(COCc1ccc(C(F)(F)F)cc1)N1CCN(C(=O)c2ccc(C(F)(F)F)cc2)CCC1=O (stereo not drawn) ?
Nrf2 ARE act: -3.3%; Nrf2 inh: 23.1µM*; ELG1 DNA repair: -4.2%; mIDH1 inhibitor: 4.3%; A549 viability: inconclusive

How did Cc1ccc(C2CC(=O)Nc3cc4c(cc32)OCCO4)cc1Br (stereo not drawn) do in these assays?
Nrf2 ARE act: 0.5%; Nrf2 inh: 18.4µM*; mIDH1 inhibitor: -27.8%; A549 viability: -4.4%

How did CCc1nn(CC(=O)NC(C)c2ccccc2)c(=O)c2cc3sccc3n12 (stereo not drawn) do in these assays?
Nrf2 ARE act: -0.9%; Nrf2 inh: 4.7%; mIDH1 inhibitor: 0.0%; A549 viability: 1.1%
